Source: PubChem BioAssay (NCI)
Compounds without any hit were thinned out: in the full panel of roughly 83,000, 20% have a hit.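 Negative percent growth values reflect cell death: -40 means 40% of the cells present at the start died, and -100 means all died.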 The source made the active and inactive calls. Rule for the calls: active = growth percent below 10; inactive = the rest.

Key:
Assay in all cases: NCI-60 one-dose screen, 48 h (100 = growth as untreated, 0 = no growth, -100 = all killed)
Settings in all cases: 10 µM unless noted
[1] = tested on: NCI-H23 lung
[2] = tested on: NCI-H226 lung
[3] = tested on: NCI-H322M lung
[4] = tested on: HOP-62 NSCLC
[5] = tested on: NCI-H460 lung
[6] = tested on: HOP-92 NSCLC
[7] = tested on: NCI-H522 lung
[8] = tested on: A549/ATCC NSCLC
[9] = tested on: 786-0 renal
[10] = tested on: COLO 205 colon

Measured: growth

O=C(CCN1CCCCC1)c1ccc2ccccc2c1
inactive: [1] 103% | [2] 92.2% | [3] 98.4% | [4] 108% | [5] 103% | [6] 92.8% | [7] 93.5% | [8] 102% | [9] 111%

O=c1cc(-c2ccccc2)oc2c(O)c(O)ccc12
inactive: [1] 57.6% | [2] 85.5% | [3] 79% | [4] 52.7% | [5] 17.3% | [7] 43.6% | [8] 55.5% | [9] 65%
active: [6] 7.46%

C[C@H]1[C@H](C)CC[C@]2(COC(=O)CCC(=O)O)CC[C@]3(C)C(=CC[C@@H]4[C@@]5(C)CCCNC(C)(C)[C@@H]5CC[C@]43C)[C@H]12
inactive: [1] 62.8% [100 µM] | [2] 76.3% [100 µM] | [3] 86.8% [100 µM] | [4] 49.1% [100 µM] | [5] 66.8% [100 µM] | [7] 53.5% [100 µM] | [8] 70.9% [100 µM] | [9] 55.6% [100 µM]
active: [6] -7.31% [100 µM]

O=C(CCNCc1ccccc1)c1ccccc1
inactive: [1] 106% | [2] 102% | [3] 110% | [4] 104% | [5] 110% | [6] 120% | [7] 101% | [8] 101% | [9] 108%

Oc1c(CNCCNCc2cc(Cl)cc(Cc3ccccc3)c2O)cc(Cl)cc1Cc1ccccc1
active: [2] 9.76% | [5] 8.13% | [9] -3.97%
inactive: [1] 17.4% | [3] 23.4% | [4] 19.4% | [6] 45.1% | [7] 43.7% | [8] 13.9%

Cc1c(Cn2cc(COc3ccc(Br)cc3)nn2)c(C)c(Cn2cc(COc3ccc(Br)cc3)nn2)c(C)c1Cn1cc(COc2ccc(Br)cc2)nn1
active: [7] -30.4%
inactive: [1] 98.7% | [2] 88.2% | [3] 108% | [4] 84% | [5] 102% | [6] 93.7% | [8] 83.4% | [9] 95.2%

O=S(=O)(NCc1ccccc1)c1ncnc2nc[nH]c12
inactive: [1] 106% | [2] 99.4% | [3] 109% | [4] 103% | [5] 117% | [6] 117% | [7] 95.5% | [8] 86.5% | [9] 107%

C=CCCC1(C)NC(=O)NC1=O (stereo unspecified)
inactive: [1] 96.5% | [2] 105% | [3] 108% | [4] 84% | [5] 104% | [6] 87.1% | [7] 86.1% | [8] 93.4% | [9] 93.5%

CCn1cc(-c2[nH]c(=S)ncc2-c2ccc(Cl)cc2)c(-c2ccc(Br)cc2)n1
inactive: [1] 85.8% | [2] 94% | [3] 96.5% | [4] 61.6% | [5] 58.5% | [6] 104% | [7] 58.5% | [8] 72.2% | [9] 101%

COc1cc2c(O)n(CCCN3CCOCC3)c3c4cnc5cccc(c(=O)c3c2cc1OC)c54
active: [5] 9.15%
inactive: [1] 33.3% | [2] 38.2% | [3] 47.2% | [4] 14.5% | [6] 58.4% | [7] 16.9% | [8] 30.1% | [9] 19% | [10] 34.2%

O=C(CCCCCCSc1nc(-c2ccc(Cl)cc2)cc(-c2ccc(Cl)cc2)n1)NO
inactive: [1] 24.2% | [2] 26.7% | [3] 38.4% | [4] 15.9% | [5] 14.9% | [6] 44.8% | [7] 17.1% | [9] 30.8% | [10] 48.4%
active: [8] 7.16%

CCN1c2ccccc2C(Cl)(c2ccc(N(C)C)cc2)c2ccccc21
inactive: [1] 33.8% | [2] 88.2% | [3] 116% | [4] 73.6% | [5] 66% | [6] 59.6% | [7] 64.2% | [8] 82.9% | [9] 75.8% | [10] 75.5%

O=C(O)c1ccccc1C(F)(F)F
inactive: [1] 66.7% | [2] 89.2% | [3] 106% | [4] 103% | [5] 102% | [6] 88.2% | [7] 72.1% | [8] 16.1% | [9] 96.2% | [10] 102%

CCOC(=O)c1nn(C2CCCCO2)c2ccc(NC(=O)CN3CCCC3)cc12 (stereo unspecified)
inactive: [1] 110% | [2] 110% | [3] 89.7% | [4] 92.7% | [5] 100% | [6] 106% | [7] 97.9% | [8] 100% | [9] 93.3% | [10] 126%

COc1ccc2c(c1)c(-c1noc(-c3cn(C)c4ncc(F)cc34)n1)cn2C
inactive: [1] 75.4% | [2] 108% | [3] 57% | [4] 55.7% | [5] 18.5% | [6] 69.9% | [7] 79% | [8] 21.5% | [9] 50.8% | [10] 88.3%

CCOC(=O)c1cnc2ccc(Br)cc2c1Nc1cccc(S(N)(=O)=O)c1
inactive: [1] 93% | [2] 88.6% | [3] 105% | [4] 97.1% | [5] 105% | [6] 91.1% | [7] 96.6% | [8] 101% | [9] 105% | [10] 128%

Oc1cc(Nc2ccnc3cc(Cl)ccc23)c2ncccc2c1
inactive: [1] 73.8% | [2] 91% | [3] 99.7% | [4] 74.4% | [5] 75.5% | [6] 39.3% | [7] 76.7% | [8] 84.2% | [9] 106% | [10] 96.4%

COc1ccc(/C=C/C=C\C(=O)c2ccc(-n3ccnc3)cc2)cc1
active: [9] -0.616%
inactive: [1] 94.1% | [2] 84.3% | [3] 101% | [4] 101% | [5] 92.7% | [6] 96.5% | [7] 85.3% | [8] 81.9% | [10] 101%

Cc1cc(N2CCCCCC2)nc(N2CCN(CC(=O)Nc3ccc4c(ccn4Cc4ccccc4)c3)CC2)n1
active: [6] 8.3%
inactive: [1] 48.3% | [2] 53.5% | [3] 80.7% | [4] 54.1% | [5] 36.7% | [7] 55% | [8] 46.8% | [9] 39% | [10] 31.2%

CCCCCN(CCCCC)CCCCCCCCN1CCCc2ccccc21
inactive: [1] 76% | [2] 97.6% | [3] 89.9% | [4] 109% | [5] 96% | [6] 88% | [7] 34.6% | [8] 95.8% | [9] 96.6% | [10] 88.5%

COc1cc(OC)c(/C=C/C(=O)c2c(N)cc(OC)cc2OC)c(OC)c1
inactive: [2] 75% | [3] 54.4% | [4] 43.6% | [6] 26.6% | [8] 27.4% | [9] 35.2%
active: [1] 8.81% | [5] 2.53% | [7] -11.8% | [10] -24.4%

NC(=S)Cc1ccccc1
inactive: [1] 102% | [2] 96.8% | [3] 98.3% | [4] 98.1% | [5] 106% | [6] 108% | [7] 92% | [8] 99.7% | [9] 99.6% | [10] 108%

C=C(C)[C@@H]1CC[C@]2(C(N)=O)CC[C@]3(C)[C@H](CC[C@@H]4[C@@]5(C)C/C(=C/c6cccnc6)C(=O)C(C)(C)[C@@H]5CC[C@]43C)[C@@H]12
active: [2] 9.08% [100 µM] | [4] 3.06% [100 µM] | [5] -42.8% [100 µM] | [7] -16.8% [100 µM] | [10] -23.6% [100 µM]
inactive: [1] 18.9% [100 µM] | [3] 12.7% [100 µM] | [6] 16.8% [100 µM] | [8] 14.2% [100 µM] | [9] 18.1% [100 µM]

O=S(=O)(NCCNc1nccc(-c2c(-c3cccc(F)c3)nc3occn23)n1)c1ccc(C(F)(F)F)cc1
inactive: [1] 98.5% | [2] 84.2% | [3] 89.3% | [4] 85.1% | [5] 98.9% | [6] 77.5% | [7] 74.4% | [8] 70% | [9] 78.7% | [10] 96%

COc1cc(-c2nc(SCCC(C)C)nc(Nc3ccc(S(N)(=O)=O)cc3)c2C#N)cc(OC)c1OC
inactive: [1] 51.2% | [2] 44% | [3] 72.7% | [4] 33.5% | [5] 19.7% | [7] 45% | [8] 26.4% | [9] 31.4% | [10] 29.8%
active: [6] 2.39%

CCN(CC)CCCCCCNc1cccc2cc(Br)cnc12
inactive: [1] 85.7% | [2] 108% | [3] 94.3% | [4] 118% | [5] 87.3% | [6] 71.6% | [7] 26.7% | [8] 97.8% | [9] 92.8% | [10] 89.9%
